Data on six compounds can be found in PubChem BioAssay (NCATS).

Experiment [1] has as its target DNA repair nuclease/redox regulator APEX1 (Homo sapiens) (UniProt P27695). Description: qHTS Validation Assay for Inhibitors of the Human Apurinic/apyrimidinic Endonuclease 1 (APE1) (AID 1705;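 note: TAMRA fluorescence gain over two minutes as APE1 cuts a quenched THF abasic duplex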). Summed up: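 Activity read as rising fluorescence (598 nm emission, 525 nm excitation) from incision of a TAMRA/BHQ-2 duplex carrying a THF abasic site (50 nM). Compound and enzyme sat 15 min at RT before substrate start; signal change between first and third 60-s reads.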
A general note: In qHTS, concentration-response curves come from the screen itself.

The nature of experiment [2]: Counterscreen for APE1 Inhibitors: Fluorescent Dye Displacement Validation Assay (AID 1707). An outline of the steps:
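Assay buffer: Tris-HCl pH7.5 with 50mM NaCl, 2 mM MgCl2, 0.01% Tween-20. Dye 250 nM, duplex 50 nM final. Readout: decrease in ThO endpoint fluorescence, 480 nm excitation, 540 nm emission.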

Experiment [3] has as its target Endonuclease 4 (Escherichia coli (strain K12)) (UniProt P0A6C1). Briefly: Counterscreen for APE1 Inhibitors: qHTS Validation Assay for Inhibitors of Endonuclease IV (AID 1708). An outline of the steps: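 E. coli EndoIV at 2 nM final, preincubated 15 min at room temperature with compound, then 50 nM TAMRA/BHQ-2 THF abasic-site duplex added. Buffer: 50 mM Tris-HCl pH 7.5, 50 mM NaCl, 2 mM MgCl2, 1 mM DTT, 0.01% Tween-20. Kinetic fluorescence increase, third minus first read.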
(Counterscreens check selectivity or assay interference.)

Experiment [4] is described as follows: qHTS for differential inhibitors of proliferation of Plasmodium falciparum line 7G8 (AID 1815).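 Note: parasite growth measured after three days of incubation.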 Note: potency is the fitted concentration of half-maximal effect.
A short description of experiment [5]: qHTS for differential inhibitors of proliferation of Plasmodium falciparum line GB4 (AID 1816).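 Note: parasite growth measured after 72 h incubation.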 Note: potency is the fitted concentration of half-maximal effect. The settings on record: Potency: Plasmodium falciparum GB4 proliferation inhibition.
A short description of experiment [6]: qHTS for differential inhibitors of proliferation of Plasmodium falciparum line D10 (AID 1877).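 Note: parasites grown with compound for 72 h before DNA staining.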 Note: potency is the fitted concentration of half-maximal effect.
Experiment [7] can be described thus: qHTS for differential inhibitors of proliferation of Plasmodium falciparum line Dd2 (AID 1882). Note: nearly all actives have a fitted effect of over 65% in size. Note: potency is the fitted concentration of half-maximal effect. To be noted: Potency: Plasmodium falciparum Dd2 proliferation inhibition. Summed up: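 Dd2-infected erythrocytes (0.3% parasitemia, 2.5% hematocrit final) incubated with compound 72 h at 37 C, 5% CO2; lysed with saponin/Triton buffer containing SYBR Green I, incubated overnight in the dark, then read by fluorescence (485/535 nm). Normalized to 0.29 uM artemisinin and DMSO.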

A short description of experiment [8]: qHTS for differential inhibitors of proliferation of Plasmodium falciparum line W2 (AID 1883).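 Note: parasites grown with compound for 72 h before lysis and staining.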 Note: potency is the fitted concentration of half-maximal effect. The settings on record: Potency: Plasmodium falciparum W2 proliferation inhibition.
Experiment [9] is described as follows: qHTS for differential inhibitors of proliferation of Plasmodium falciparum line HB3 (AID 1886).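 Note: parasites grown with compound for 72 h before SYBR Green readout.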 Note: potency is the fitted concentration of half-maximal effect. The settings on record: Potency: Plasmodium falciparum HB3 proliferation inhibition.
The target in experiment [10] is Luciferin 4-monooxygenase (Photinus pyralis) (UniProt P08659). Briefly: Biochemical firefly luciferase enzyme assay for NPC (AID 624030).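 Note: purified P. pyralis luciferase at 10 nM with luciferin and ATP substrate; nearly all actives have a fitted effect of over 70% in size.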 Summed up: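 Purified P. pyralis luciferase at 10 nM in 50 mM Tris Acetate (final), luminescence read within 5 minutes of enzyme addition to compounds. Activity normalised to PTC124 versus DMSO; concentration-response curves classed by r2, magnitude and activity.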
Chain of Luciferin 4-monooxygenase (Photinus pyralis) (P08659 whole entry, looked up): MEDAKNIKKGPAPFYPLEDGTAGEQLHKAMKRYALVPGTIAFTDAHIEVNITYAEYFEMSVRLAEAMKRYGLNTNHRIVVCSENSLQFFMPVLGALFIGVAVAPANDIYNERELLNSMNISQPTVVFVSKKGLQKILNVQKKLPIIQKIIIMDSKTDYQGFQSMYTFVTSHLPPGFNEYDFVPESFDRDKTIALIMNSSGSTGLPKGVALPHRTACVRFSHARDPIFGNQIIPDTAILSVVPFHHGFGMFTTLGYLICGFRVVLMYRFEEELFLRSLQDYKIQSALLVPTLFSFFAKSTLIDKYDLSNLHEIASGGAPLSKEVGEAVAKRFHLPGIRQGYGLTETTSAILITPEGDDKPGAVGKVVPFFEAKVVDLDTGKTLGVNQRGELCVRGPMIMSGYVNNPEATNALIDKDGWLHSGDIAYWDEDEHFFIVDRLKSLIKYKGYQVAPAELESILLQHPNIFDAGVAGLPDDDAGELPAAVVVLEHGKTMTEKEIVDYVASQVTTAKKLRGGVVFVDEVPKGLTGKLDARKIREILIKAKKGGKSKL

Experiment [11] can be described thus: S16 Schwann cell viability assay (CellTiter-Glo assay) (AID 624031).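 Note: native untransfected S16 rat Schwann cells; nearly all actives have a fitted effect of over 70% in size.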 Summed up: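 Rat S16 Schwann cells without reporter constructs received compound or DMSO for 24 h at 37 °C under 5% CO2. Cellular ATP was then quantified by CellTiter-Glo luminescence, with vehicle wells defined as 0% activity and cell-free wells as reference.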
On the technique in general: Cellular ATP, detected with luciferase, serves as a proxy for viable cell number.

The next experiment has as its system 3D7. Briefly: qHTS profiling for inhibitors of Plasmodium falciparum proliferation (AID 504749). Note: nearly all actives have a fitted effect of over 60% in size. Note: potency is the fitted concentration of half-maximal effect. The settings on record: P. falciparum in erythrocytes, SYBR Green DNA, 72 h; series mostly up to 28.7 µM. An outline of the steps:
(§1)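 P. falciparum-infected erythrocytes (0.3% parasitemia, 2.5% hematocrit) incubated with compound 72 h at 37 C, 5% CO2. Parasite DNA detected by SYBR Green after lysis, overnight at room temperature; normalised to 0.29 uM artemisinin and DMSO.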

The next experiment has as its system CP211. The description is as above. To be noted: P. falciparum in erythrocytes, SYBR Green DNA, 72 h; series mostly up to 28.7 µM. An outline of the steps: as §1
The subject of a further experiment is CP266. The experiment is described as above. To be noted: P. falciparum in erythrocytes, SYBR Green DNA, 72 h; series mostly up to 28.7 µM. An outline of the steps: as §1
Another experiment deals with PC15. The experiment is described as above. The settings on record: P. falciparum in erythrocytes, SYBR Green DNA, 72 h; series mostly up to 28.7 µM. Summed up: as §1
In a further experiment the test system is PC49. Described as above. The settings on record: P. falciparum in erythrocytes, SYBR Green DNA, 72 h; series mostly up to 28.7 µM. An outline of the steps: as §1
The next experiment concerns CP194. The experiment is described as above. To be noted: P. falciparum in erythrocytes, SYBR Green DNA, 72 h; series mostly up to 28.7 µM. Summed up: as §1
The test system of another experiment is DIV14. Described as above. To be noted: P. falciparum in erythrocytes, SYBR Green DNA, 72 h; series mostly up to 28.7 µM. Summed up: as §1
The subject of the next experiment is GB4. Described as above. To be noted: P. falciparum in erythrocytes, SYBR Green DNA, 72 h; series mostly up to 28.7 µM. Summed up:
as §1

The test system of a further experiment is PC26. The experiment is described as above. The settings on record: P. falciparum in erythrocytes, SYBR Green DNA, 72 h; series mostly up to 28.7 µM. Summed up:
as §1

Records with an inconclusive call do not appear. Active and inactive are the calls of the source. Calls come from the whole dose curve; as a rule, active = well fitted curve in the direction sought with a large enough effect; inconclusive = small, poorly fitted or top-dose-only effect, or another doubt; inactive = no such curve, though single readings can be large; an effect the other way counts as inactive or inconclusive.

Chain of DNA repair nuclease/redox regulator APEX1 (Homo sapiens) (P27695 whole entry, looked up): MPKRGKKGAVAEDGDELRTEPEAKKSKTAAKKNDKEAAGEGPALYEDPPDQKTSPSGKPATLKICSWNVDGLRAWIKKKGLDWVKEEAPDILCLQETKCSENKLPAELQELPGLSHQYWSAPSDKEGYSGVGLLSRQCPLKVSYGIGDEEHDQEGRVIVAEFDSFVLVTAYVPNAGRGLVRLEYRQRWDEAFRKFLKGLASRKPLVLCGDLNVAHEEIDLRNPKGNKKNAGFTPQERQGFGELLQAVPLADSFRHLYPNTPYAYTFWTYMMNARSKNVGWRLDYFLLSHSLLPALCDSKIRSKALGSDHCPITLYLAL

As for `N#CC(C#N)=Cc1ccc([N+](=O)[O-])c(O)c1`, the Potency result in experiment [1], in experiment [2], in experiment [4], in [5], in [6] and in [7] was “inactive” in each case. The Potency entry in experiment [8] and in experiment [9] was “inactive” in each case. In [3], the compound was called inactive.
As to `CN1CCc2cc(O)cc3c2C1Cc1ccc(O)c(O)c1-3` (stereo unspecified), the Potency entry in [1] and in experiment [2] was “inactive” throughout. Besides, in experiment [3], the compound was called inactive. The Potency in experiment [4] is 8.91 µM (active); in experiment [5], 8.91 µM (active); in experiment [6], 12.6 µM (active); in experiment [7], 8.91 µM (active); in experiment [8], 6.31 µM (active); in [9], 12.6 µM (active).
`CCN1C[C@]2(COC)[C@H](O)C[C@H](OC)[C@]34C1C([C@H](OC)[C@H]23)[C@]1(OC(C)=O)C2[C@@H](OC(=O)c3ccccc3)C(O)(C[C@H]24)[C@@H](OC)[C@@H]1O`: the Potency entry (in experiment [10]; in [11]; in the experiment with 3D7; with CP211; with CP266; in the experiment with PC15) was “inactive” each time. In addition, the Potency result in the experiment on PC49 is “inactive”.
In the case of `O=C(O)c1ccccc1-c1c2cc(Br)c(=O)cc-2oc2[c]([Hg])c(O)c(Br)cc12`, the Potency result (in [11]; in the experiment on CP194; in the experiment on CP211; with DIV14; in the experiment with GB4; in the experiment with PC26) was “inactive” in each case.
In the case of `CC(C)[C@@]1(NC(=O)[C@H]2CC3c4cccc5[nH]cc(c45)C[C@H]3N(C)C2)O[C@@]2(O)C3CCCN3C(=O)[C@@H](Cc3ccccc3)N2C1=O` (stereo partly specified), the Potency entry in [10] is “inactive”. Also, the Potency with 3D7 is 2.24 µM (active); in the experiment on CP194, 6.75 µM (active); in the experiment with CP211, 6.01 µM (active); in the experiment with CP266, 6.01 µM (active); in the experiment with DIV14, 953 nM (active); in the experiment with GB4 it was 3.01 µM (active). Also, the Potency with PC15 is 1.78 µM (active); in the experiment on PC26 it was 1.51 µM (active); with PC49, 3.16 µM (active).
For `CCN(CC)CCO[C@H]1CC[C@@]2(C)C(=CC[C@@H]3[C@H]2CC[C@]2(C)C(=O)CC[C@H]32)C1`, the Potency entry (in [10]; in experiment [11]; in the experiment with 3D7; in the experiment with CP194; in the experiment on CP266; with DIV14) was “inactive” in each case. Also, the Potency result in the experiment on GB4, in the experiment with PC15, in the experiment on PC26 and with PC49 was “inactive” throughout.
